In all, about 18,000 sequences were measured (“log2 normalized intensity”: median about 0.39, highest 2% from about 6.6 on). The full list was thinned out, with the highest values kept by preference.

This note sets out measurements from article PMC10726135, “HNF4α isoforms regulate the circadian balance between carbohydrate and lipid metabolism in the liver”.

The target of the test is T1, HNF4alpha2 (COS-7 nuclear extract) (Homo sapiens, UniProt P41235 1-474).
T1 sequence: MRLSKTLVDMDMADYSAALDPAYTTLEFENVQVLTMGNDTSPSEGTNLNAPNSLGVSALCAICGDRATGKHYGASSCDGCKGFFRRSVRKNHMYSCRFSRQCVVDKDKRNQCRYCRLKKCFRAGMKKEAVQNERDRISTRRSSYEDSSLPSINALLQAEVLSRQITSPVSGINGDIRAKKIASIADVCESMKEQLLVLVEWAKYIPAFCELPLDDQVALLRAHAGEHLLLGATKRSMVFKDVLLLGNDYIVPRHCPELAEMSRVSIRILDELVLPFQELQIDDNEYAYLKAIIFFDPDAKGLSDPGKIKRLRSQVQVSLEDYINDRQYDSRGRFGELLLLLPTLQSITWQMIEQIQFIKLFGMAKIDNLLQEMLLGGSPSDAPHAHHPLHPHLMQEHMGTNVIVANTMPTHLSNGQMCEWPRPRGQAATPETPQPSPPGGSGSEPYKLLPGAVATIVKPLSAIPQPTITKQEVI
Put plainly: protein-binding microarray; COS-7 nuclear extract on double-stranded Agilent 4x180k PBM; binding buffer, salt, pH and temperature not given in the material; high values mean tight binding. The settings on record: chain copies: 2; label: 3' end of strand 1 on the slide; dsDNA, one strand shown. The essentials: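 Using CaPO4, COS-7 cells were transiently transfected with a human HNF4α isoform expression vector, and their nuclear extracts were applied to a custom Agilent SurePrint G3 4x180k double-stranded oligonucleotide array (~60 nt; ~44,000 test sequences in quadruplicate). Bound HNF4α was imaged at 2-µm resolution with an Agilent G2565CA scanner. Agilent software supplied the background-corrected, normalized gProcessedSignal that serves as the binding signal.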
“CTTTTGGTATGCAAGGCATGGTGCTTCGCAGCCTAGGGAGATTAGAGTATCGGTCGA”: the binding signal was 1.26 log2 normalized intensity.
The figure for “TGTCTCTGGTCAGGGAGGGCTTTAGAATGTGCCTAGGGAGATTAGAGTATCGGTCGA” is 1.01 log2 normalized intensity; for “TTTATGACCTTTGACTGCAGAAGATAAGAAGCCTAGGGAGATTAGAGTATCGGTCGA” it is 3.94 log2 normalized intensity; for “CTTGTAAGCCACAGTACAAAGGTGAGCTTTGCCTAGGGAGATTAGAGTATCGGTCGA” it is 3.57 log2 normalized intensity.
Then “ACAGCAGTGGACTTTGACCTTGGCACTGAAGCCTAGGGAGATTAGAGTATCGGTCGA”, with 9.07 log2 normalized intensity; and “GGCTGAATGGGCAAAGGTCACAAGAGGTGCGCCTAGGGAGATTAGAGTATCGGTCGA”, with 4.6 log2 normalized intensity; and “TGCCTTATCTGGTTCAAAGGTCATTTCTGCGCCTAGGGAGATTAGAGTATCGGTCGA”, with 6.58 log2 normalized intensity.
“AAAGGCGTTTGCTCCCATCCCCCCAAAGGCGCCTAGGGAGATTAGAGTATCGGTCGA”: the binding signal is 4.99 log2 normalized intensity.
Then “ACAAAAACTGTTTCTATGTGACCTTCACCCGCCTAGGGAGATTAGAGTATCGGTCGA”, with 5.26 log2 normalized intensity.
“GGATCCCATTCATGTGGGTCAACAGACAAAGCCTAGGGAGATTAGAGTATCGGTCGA”: the binding signal was 0.575 log2 normalized intensity.
Then “TAACTTACAGTGCACTTTGACCGCTCATTTGCCTAGGGAGATTAGAGTATCGGTCGA”, with 5.83 log2 normalized intensity; and “CTCCTCTCCAGCCCATCCTAAGCCCCAGGGGCCTAGGGAGATTAGAGTATCGGTCGA”, with 1.15 log2 normalized intensity.
The figure for “GTCAAATCACTGAAGCGACCCCTCGAGGCAGCCTAGGGAGATTAGAGTATCGGTCGA” is 1.42 log2 normalized intensity; for “CATCTGAACTCTTCATGGACTCCTCTTATCGCCTAGGGAGATTAGAGTATCGGTCGA” it is 1.6 log2 normalized intensity; for “CAATGACCTTTGACCCTTCTCTGGGAGAAAGCCTAGGGAGATTAGAGTATCGGTCGA” it is 8.21 log2 normalized intensity.
On to “TTTCCCTGGTCGACCTCCCCGTCACCCTCCGCCTAGGGAGATTAGAGTATCGGTCGA”, for which the binding signal was determined as 4.15 log2 normalized intensity.
The figure for “CCTCTTGCGTGTTATCTATGGAACATGGACGCCTAGGGAGATTAGAGTATCGGTCGA” is 2.24 log2 normalized intensity.
Take “AGAGCCTAGTTCATTGCAATTACTCAATAAGCCTAGGGAGATTAGAGTATCGGTCGA”: the binding signal is -0.91 log2 normalized intensity.
The figure for “CAATAAGCAATACATTGAACTTTGAACACCGCCTAGGGAGATTAGAGTATCGGTCGA” is 6.91 log2 normalized intensity; for “GTATCTAATCTCAGATATGCTAATTAACCCGCCTAGGGAGATTAGAGTATCGGTCGA” it is 1.79 log2 normalized intensity.
Then “AGTCATGTCTTCATGCTTTCAGCCTCTCTGGCCTAGGGAGATTAGAGTATCGGTCGA”, with 0.358 log2 normalized intensity; and “GCCACCCTCCTCTCTGGGTCAAAGGTCATCGCCTAGGGAGATTAGAGTATCGGTCGA”, with 9.58 log2 normalized intensity; and “TGCCCTTTGTCCAGGGTGAGAGGGACCCTTGCCTAGGGAGATTAGAGTATCGGTCGA”, with 2.41 log2 normalized intensity.
Then “AGTAACCTGACCCCCAGTGGAATGTGCCCTGCCTAGGGAGATTAGAGTATCGGTCGA”, with 3.87 log2 normalized intensity; and “GCAAAGGTCAGCTCATTCCCTAGGGCTCGGGCCTAGGGAGATTAGAGTATCGGTCGA”, with -0.876 log2 normalized intensity; and “GCCAGGACAAAGGTCCTGTGGCCTGGGGAGGCCTAGGGAGATTAGAGTATCGGTCGA”, with 0.557 log2 normalized intensity.
Consider “TCCTGCCTTGGAGAAGTGAACTTTGCCCTCGCCTAGGGAGATTAGAGTATCGGTCGA”, for which the binding signal amounted to 10.2 log2 normalized intensity.
As to “TTCCCTTGGAATGCCAGATGACCTTTGCCCGCCTAGGGAGATTAGAGTATCGGTCGA”, the binding signal stood at 9.88 log2 normalized intensity.
Then “CCTATATAGTTGAGATTGTAACCGTAAATGGCCTAGGGAGATTAGAGTATCGGTCGA”, with 1.55 log2 normalized intensity; and “GATCCAAAAGACCCAGGTGTGTTGCAACTTGCCTAGGGAGATTAGAGTATCGGTCGA”, with 0.84 log2 normalized intensity; and “GTAGAGACCTGTCTTCCTGGTGACCTTTGTGCCTAGGGAGATTAGAGTATCGGTCGA”, with 7.11 log2 normalized intensity.
Regarding “AACTACAGTTGACCTTTGAACACCACAAGTGCCTAGGGAGATTAGAGTATCGGTCGA”, the binding signal came to 7.56 log2 normalized intensity.
For “CGTCCGTCACCCCTTTCTTTGATTAGGAAAGCCTAGGGAGATTAGAGTATCGGTCGA”, the binding signal was 1.54 log2 normalized intensity.
The figure for “TAGGCCACCTGTGTCAACATGGACTTTGTTGCCTAGGGAGATTAGAGTATCGGTCGA” is 5.86 log2 normalized intensity; for “TTGTAGCCTCATTTCACCTTTGGTCTTTGGGCCTAGGGAGATTAGAGTATCGGTCGA” it is 4.78 log2 normalized intensity.
Consider “GAGAAGTTGCTCTTTACACCATTGCAAGGAGCCTAGGGAGATTAGAGTATCGGTCGA”, for which the binding signal came to -0.941 log2 normalized intensity.
Regarding “TTGACCTTTGGCCAAGGGCAGTGTTTGCCCGCCTAGGGAGATTAGAGTATCGGTCGA”, the binding signal came out at 5.35 log2 normalized intensity.
The figure for “AGGGACTTTGATCTTCTTACCCCTTTGCTGGCCTAGGGAGATTAGAGTATCGGTCGA” is 2.86 log2 normalized intensity; for “TCCAAAATACGACCTTTGGACAGGGTGACGGCCTAGGGAGATTAGAGTATCGGTCGA” it is 6.8 log2 normalized intensity; for “GAGAGTTTTCCTTGGCTGTGCTGCCCTTTGGCCTAGGGAGATTAGAGTATCGGTCGA” it is 3.6 log2 normalized intensity.
Then “CCTTGACACATCTGATTAGAGGCTCAGGTAGCCTAGGGAGATTAGAGTATCGGTCGA”, with -0.794 log2 normalized intensity; and “ACTTTGCCTTTTGGCTAAAGTCCAAATTCCGCCTAGGGAGATTAGAGTATCGGTCGA”, with 5.14 log2 normalized intensity; and “CAAATAAAGTTTGAGGAGAGTCAAAGGTTAGCCTAGGGAGATTAGAGTATCGGTCGA”, with 3.24 log2 normalized intensity.
Then “AGATTACTTCAAGGCTGGAGTTCACTCCCAGCCTAGGGAGATTAGAGTATCGGTCGA”, with -0.354 log2 normalized intensity; and “ATTCCTATCGCCCTTCTGTCAAGTCCAAAGGCCTAGGGAGATTAGAGTATCGGTCGA”, with -0.648 log2 normalized intensity; and “CTCCAGGGCACTGCCCTTTGGAACCTGCCCGCCTAGGGAGATTAGAGTATCGGTCGA”, with 5.54 log2 normalized intensity.
For “CCTCCAGGCCCCAGCCACGCCCTCTAACCCGCCTAGGGAGATTAGAGTATCGGTCGA”, the binding signal worked out at 2.92 log2 normalized intensity.
Then “TAACGGTGAGGGAGGAGACTTTGACCTCTGGCCTAGGGAGATTAGAGTATCGGTCGA”, with 6.61 log2 normalized intensity.
“ATCGCCCTTTGAGGAGGCCTTTCCTGACCCGCCTAGGGAGATTAGAGTATCGGTCGA”: the binding signal came to 2.78 log2 normalized intensity.
For “TTCTGATCTTTGACCTCTCCAGGGTCCTTGGCCTAGGGAGATTAGAGTATCGGTCGA”, the binding signal is 4.73 log2 normalized intensity.
The figure for “AGAGGACAGAAGAAGGAAAAGGCCTGACCTGCCTAGGGAGATTAGAGTATCGGTCGA” is -0.388 log2 normalized intensity.
The figure for “GGGTGGTGGTTACCGGCAGAGGCTGCAGAGGCCTAGGGAGATTAGAGTATCGGTCGA” is 0.249 log2 normalized intensity; for “AACACTATCTTCTTTCAGTGTTGACCTTTGGCCTAGGGAGATTAGAGTATCGGTCGA” it is 6.87 log2 normalized intensity.
The figure for “ACAGAAGAAGGAAAAGGCCTGACCTTTGCCGCCTAGGGAGATTAGAGTATCGGTCGA” is 4.61 log2 normalized intensity.
For the sequence “AATCTGAATTAACTCTTTACACAGTTCTGAGCCTAGGGAGATTAGAGTATCGGTCGA”, the binding signal is -0.00196 log2 normalized intensity.
The figure for “ACTCCACATATTGTAGATAATACTGTGTCAGCCTAGGGAGATTAGAGTATCGGTCGA” is 0.275 log2 normalized intensity; for “CATCTTTGAAGAGCACAGGGTCAGCAGATCGCCTAGGGAGATTAGAGTATCGGTCGA” it is 1.17 log2 normalized intensity.
The figure for “ATGCTGGTCTCCTTGCCCCACCCCCCACCCGCCTAGGGAGATTAGAGTATCGGTCGA” is 7.6 log2 normalized intensity; for “TTATCTCAGATGAGACTTTGGACTTTTGAAGCCTAGGGAGATTAGAGTATCGGTCGA” it is 7.12 log2 normalized intensity.
The figure for “CGAACCTGTCTCCAGAGGACTTGCGGTGTTGCCTAGGGAGATTAGAGTATCGGTCGA” is 0.482 log2 normalized intensity; for “CCACAGAATCGCCCCACCCTGCCTGGGTAGGCCTAGGGAGATTAGAGTATCGGTCGA” it is 1.35 log2 normalized intensity.
In the case of “TTGTACTCAGTATGTGCTGACTGACTCCTGGCCTAGGGAGATTAGAGTATCGGTCGA”, the binding signal was 0.992 log2 normalized intensity.
“TTCTTCCTGTTTGACCTTCGAACCCTTGCCGCCTAGGGAGATTAGAGTATCGGTCGA”: the binding signal was 9.01 log2 normalized intensity.
